Measured values as given in PubChem BioAssay (Tox21).
Results filed as inconclusive are left out. The source made the active and inactive calls. Unless noted, calls follow the shape of the full dose curve.

Key:
[1] = Nuclear factor erythroid 2-related factor 2/antioxidant responsive element (Nrf2/ARE) small molecule agonists: qHTS cell viability counter screen in human keratinocytes (AID 1919968; active = well fitted curve in the direction sought with a large enough effect in the repeat runs; an effect the other way counts as inactive or inconclusive; also: nearly all actives have a fitted effect of over 55% in size)
How it was run: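 After a 5 h attachment period, ARE-reporter keratinocytes were dosed with compounds in DMSO and then cultured 23 h at 37 C. Cell viability came from CellTiter-Fluor signal read after a further 1 h.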

[2] = Nuclear factor erythroid 2-related factor 2/antioxidant responsive element (Nrf2/ARE) small molecule agonists: luciferase reporter gene qHTS assay in human keratinocytes (AID 1919969); also: nearly all actives have a fitted effect of over 35% in size
[3] = biological target: Gonadotropin-releasing hormone receptor (Homo sapiens) (UniProt P30968); assay: Human gonadotropin-releasing hormone receptor (GnRHR) small molecule agonists, calcium flux assay in GnRHR-HEK293 cells (AID 1920063); also: nearly all actives have a fitted effect of over 35% in size
How it was run: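 We seeded human GnRHR-expressing HEK293 cells for 18 hours, loaded them with calcium dye for an hour at 37 C, added test compounds, and recorded fluorescence intensity kinetically for three minutes.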

[4] = biological target: KiSS-1 receptor (Homo sapiens) (UniProt Q969F8); assay: Human kisspeptin (KISS1R) small molecule agonists, calcium flux assay in KISS1R-HEK293 cells (AID 1920064; active = well fitted curve in the direction sought with a large enough effect in the repeat runs; an effect the other way counts as inactive or inconclusive)
How it was run: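 Kinetic calcium assay, 1 s sampling over 3 min at Ex/Em 480/540, in HEK293 cells engineered with human KISS1R; compounds delivered in DMSO after 1 h dye loading.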

[5] = G protein-coupled receptor (GPCR) small molecule agonists, calcium flux assay: HEK293 wild type cell line counter screen (AID 1920065)
How it was run: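 Calcium-sensitive dye, loaded 1 h at 37 C into cells cultured 18 h, reports compound-evoked calcium release as fluorescence (Ex/Em 480/540), measured over 3 min. Agonist mode; 15-point titrations, triplicate.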

[6] = p53 small molecule agonists, cell-based qHTS assay with human liver microsomes (AID 1963577)
How it was run: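 p53RE-bla reporter cells were pre-incubated 5 h at 37 C, then treated with compounds plus human liver microsomes (0.5 mg/mL final) and NADPH (0.5 mg/mL final) for 16 h at 37 C. Beta-lactamase activity was read by LiveBLAzer fluorescence after 2 h at room temperature.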

[7] = p53 small molecule agonists, cell-based qHTS assay with rat liver microsomes (AID 1963578)
How it was run: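 p53RE-bla cells were exposed to compounds together with rat liver microsomes (0.5 mg/mL final) and NADPH (0.5 mg/mL final) for 16 h at 37 C, then read by LiveBLAzer beta-lactamase fluorescence after 2 h at room temperature.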

[8] = p53 small molecule agonists, cell-based qHTS assay with human liver microsomes: qHTS cell viability counter screen (AID 1963579); also: nearly all actives have a fitted effect of over 45% in size
How it was run: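 p53RE-bla cells (4,000/well) were pre-incubated 5 h at 37 C, then given compounds in DMSO plus human liver microsomes (0.5 mg/mL final) and NADPH (0.5 mg/mL final) for 16 h at 37 C. Viability was read by CellTiter-Glo luminescence.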

[9] = p53 small molecule agonists, cell-based qHTS assay with rat liver microsomes: qHTS cell viability counter screen (AID 1963580); also: nearly all actives have a fitted effect of over 45% in size
How it was run: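 p53RE-bla HCT-116 cells were exposed 16 h at 37 C to compounds with rat liver microsomes (0.5 mg/mL) and NADPH (0.5 mg/mL). Viability was measured in the same wells as ATP content by CellTiter-Glo luminescence.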

[10] = p53 small molecule agonists, cell-based qHTS assay: qHTS cell viability counter screen (AID 1963581); also: nearly all actives have a fitted effect of over 45% in size
How it was run: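 Following 5 h attachment, HCT-116 p53RE-bla cells took up compound for 16 h at 37 C; the reporter was read with B/G FRET substrate (2 h RT), and viability then via CellTiter-Glo ATP luminescence.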

[11] = p53 small molecule agonists, cell-based qHTS assay (AID 1963582; active = well fitted activation curve with a large enough effect in the signal ratio in the repeat runs, not every such curve was filed as active; the % refers to the signal ratio)
How it was run: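 In this cell-based concentration-response screen, a p53 response element drives beta-lactamase; cells received DMSO-borne compounds after 5 h culture and were incubated a further 16 h before FRET substrate development.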

[12] = cAMP Responsive Elements (CRE) small molecule agonists, cell-based qHTS assay (AID 1963590)
How it was run: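 A CRE-responsive beta-lactamase reporter in HEK 293T cells was used. Treatment ran 3 h at 37 C; detection used LiveBLAzer B/G FRET substrate for 2 h at room temperature.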

[13] = cAMP Responsive Elements (CRE) small molecule antagonists, cell-based qHTS assay (AID 1963591; active = well fitted inhibition curve with a large enough effect in the signal ratio in the repeat runs, not every such curve was filed as active; the % refers to the signal ratio)
How it was run: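 HEK293T cells carrying a CRE-driven beta-lactamase reporter receive compound and NKH477 (0.25 uM final) for 3 h. Fluorescence from LiveBLAzer B/G FRET substrate is read after 2 h at room temperature.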

[14] = biological target: Beta-2 adrenergic receptor (Homo sapiens) (UniProt P07550); assay: Adrenergic beta2 receptor (ADRB2) small molecule antagonists, cell-based qHTS assay (AID 1963592); also: series mostly up to about 92 µM; nearly all actives have a fitted effect of over 50% in size
How it was run: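 Cells (CHO, stable ADRB2 overexpression) incubated 18-20hr at 37C; compounds added from DMSO; agonist mix (1nM isoproterenol, 100uM IBMX, 25uM Ro-20-1724) added; 0.5hr RT; d2-cAMP and anti-cAMP-cryptate added; 1hr RT; 665/615 nm read.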

[15] = biological target: Beta-2 adrenergic receptor (Homo sapiens) (UniProt P07550); assay: Adrenergic beta2 receptor (ADRB2) small molecule agonists, cell-based qHTS assay (AID 1963593);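 also: CHO cells stably overexpressing human ADRB2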
How it was run: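 CHO cells stably over-expressing ADRB2 were plated overnight at 37C, then dosed with compounds plus a stimulation mix containing 100uM IBMX and 25uM Ro-20-1724 for 0.5hr at room temperature. cAMP was measured by HTRF competition, 1hr.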

[16] = biological target: D(2) dopamine receptor (Homo sapiens) (UniProt P14416); assay: Dopamine D2 receptor (DRD2) small molecule agonists, cell-based qHTS assay (AID 1963594); also: nearly all actives have a fitted effect of over 35% in size
How it was run: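 HEK293 cells stably expressing human DRD2, pre-treated with PDE inhibitor Ro20-1724 (0.1 mM final) and compound 10 min at room temperature, then stimulated with NKH477 (200nM […]) for 30 min. cAMP read by HTRF (665/620 nm).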

[17] = biological target: D(2) dopamine receptor (Homo sapiens) (UniProt P14416); assay: Dopamine D2 receptor (DRD2) small molecule antagonists, cell-based qHTS assay (AID 1963595; active = well fitted inhibition curve with a large enough effect in the signal ratio in the repeat runs, with a control signal flat; the % refers to the signal ratio)
How it was run: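 Cells were plated and grown for 24 h at 37 °C. Ro20-1724 (0.1 mM final) went in first, then compound for 10 min. NKH477 (200 nM) with quinpirole (12 nM) followed for 30 min at RT, then HTRF detection reagents for 1 h.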
% is scaled to controls: 0 for no effect and ±100 for the full control effect.

Gonadotropin-releasing hormone receptor (Homo sapiens), sequence (P30968 whole entry, looked up): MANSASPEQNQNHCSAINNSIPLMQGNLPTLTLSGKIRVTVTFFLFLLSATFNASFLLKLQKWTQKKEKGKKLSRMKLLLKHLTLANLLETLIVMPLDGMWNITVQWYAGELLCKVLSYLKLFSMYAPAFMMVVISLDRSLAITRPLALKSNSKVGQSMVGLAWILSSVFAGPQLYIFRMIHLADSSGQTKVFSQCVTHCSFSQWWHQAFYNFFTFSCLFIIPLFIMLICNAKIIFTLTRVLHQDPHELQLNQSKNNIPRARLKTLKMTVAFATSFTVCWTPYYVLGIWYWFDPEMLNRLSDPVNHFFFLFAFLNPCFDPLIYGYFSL
Beta-2 adrenergic receptor (Homo sapiens), sequence (P07550 whole entry, looked up): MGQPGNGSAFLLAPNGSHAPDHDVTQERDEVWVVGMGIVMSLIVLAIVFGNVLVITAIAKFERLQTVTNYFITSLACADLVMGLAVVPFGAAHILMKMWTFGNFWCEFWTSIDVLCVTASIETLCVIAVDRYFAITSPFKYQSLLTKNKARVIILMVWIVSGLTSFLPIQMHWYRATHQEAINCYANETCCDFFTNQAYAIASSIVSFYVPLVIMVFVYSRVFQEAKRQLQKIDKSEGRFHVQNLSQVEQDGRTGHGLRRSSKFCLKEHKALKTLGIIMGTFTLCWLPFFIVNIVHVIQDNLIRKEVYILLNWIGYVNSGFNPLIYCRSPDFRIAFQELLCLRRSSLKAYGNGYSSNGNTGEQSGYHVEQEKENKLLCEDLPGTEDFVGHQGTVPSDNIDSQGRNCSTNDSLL
KiSS-1 receptor (Homo sapiens), sequence (Q969F8 whole entry, looked up): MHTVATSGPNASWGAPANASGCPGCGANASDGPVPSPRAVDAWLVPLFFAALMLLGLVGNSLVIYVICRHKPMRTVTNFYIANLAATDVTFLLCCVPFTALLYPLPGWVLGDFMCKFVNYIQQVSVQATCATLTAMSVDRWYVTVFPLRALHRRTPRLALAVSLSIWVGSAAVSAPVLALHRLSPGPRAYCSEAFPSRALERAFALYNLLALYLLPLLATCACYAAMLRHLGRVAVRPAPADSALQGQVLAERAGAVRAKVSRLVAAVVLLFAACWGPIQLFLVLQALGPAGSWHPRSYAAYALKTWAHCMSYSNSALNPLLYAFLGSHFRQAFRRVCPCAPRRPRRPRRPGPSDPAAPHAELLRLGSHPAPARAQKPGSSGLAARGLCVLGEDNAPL
D(2) dopamine receptor (Homo sapiens), sequence (P14416 whole entry, looked up): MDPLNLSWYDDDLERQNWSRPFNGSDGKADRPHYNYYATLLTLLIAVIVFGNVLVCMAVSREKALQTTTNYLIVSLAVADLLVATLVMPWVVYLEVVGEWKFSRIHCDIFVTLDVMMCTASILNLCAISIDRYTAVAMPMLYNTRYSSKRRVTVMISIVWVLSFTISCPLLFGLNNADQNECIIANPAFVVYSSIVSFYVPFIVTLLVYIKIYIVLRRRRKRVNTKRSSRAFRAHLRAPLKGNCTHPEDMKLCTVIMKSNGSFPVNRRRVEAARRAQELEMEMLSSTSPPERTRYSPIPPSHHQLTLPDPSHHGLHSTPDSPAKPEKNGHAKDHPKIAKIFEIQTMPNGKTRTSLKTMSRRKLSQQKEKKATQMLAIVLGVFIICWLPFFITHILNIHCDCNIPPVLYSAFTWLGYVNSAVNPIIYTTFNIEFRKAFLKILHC

Cc1ccccc1N1CCN(CCc2nnc3n2CCCC3)CC1
inactive: Potency [1] | Potency [2] | Potency [3] | outcome [4] | outcome [5] | Potency [6] | Potency [7] | Potency [8] | Potency [9] | Potency [10] | Potency [11] | Potency [12] | Potency [13] | Potency [14] | Potency [15] | Potency [16] | Potency [17]

Cc1ccc(S(=O)(=O)NC(=O)NN2CC3CCCC3C2)cc1 (configuration not stated)
inactive: Potency [1] | Potency [2] | Potency [3] | outcome [4] | outcome [5] | Potency [6] | Potency [7] | Potency [8] | Potency [9] | Potency [10] | Potency [11] | Potency [12] | Potency [13] | Potency [14] | Potency [15] | Potency [16] | Potency [17]

Cc1c(C)c2c(c(C)c1O)CC[C@@](C)(CCC[C@H](C)CCC[C@H](C)CCCC(C)C)O2
inactive: Potency [1] | Potency [2] | Potency [3] | outcome [4] | outcome [5] | Potency [6] | Potency [7] | Potency [8] | Potency [9] | Potency [10] | Potency [11] | Potency [12] | Potency [13] | Potency [14] | Potency [15] | Potency [16] | Potency [17]

NCC[C@H](O)C(=O)N[C@@H]1C[C@H](N)[C@@H](O[C@H]2O[C@H](CN)[C@@H](O)[C@H](O)[C@H]2O)[C@H](O)[C@H]1O[C@H]1O[C@H](CO)[C@@H](O)[C@H](N)[C@H]1O
inactive: activity change, negative = cytotoxicity [1] -17.6% [at 0.349 µM] | activity, positive = activation [2] 1.57% [at 0.349 µM] | activity change [3] -0.191% [at 0.217 µM, stronger effect = higher value] | activation [4] 0.177% [at 0.29 µM] | activation [5] 0.401% [at 0.217 µM] | activation [6] 0.0378% [at 0.249 µM] | activation [7] -0.443% [at 0.249 µM] | activity change, negative = cytotoxicity [8] 4.34% [at 0.249 µM] | activity change, negative = cytotoxicity [9] 1.45% [at 0.249 µM] | activity change, negative = cytotoxicity [10] -9.5% [at 0.249 µM] | activation [11] 0.378% [at 0.249 µM] | activation [12] -1.43% [at 0.349 µM] | activity change, negative = inhibition [13] -1.04% [at 0.349 µM] | activity change, negative = inhibition [14] 4.47% [at 0.349 µM] | activation [15] 21.1% [at 0.349 µM] | activation [16] -17.8% [at 0.349 µM] | activity change, negative = inhibition [17] -0.368% [at 0.348 µM]

CCOC(=O)OC(C)OC1=C(C(=O)Nc2ccccn2)N(C)S(=O)(=O)c2ccccc21 (configuration not stated)
inactive: Potency [1] | Potency [2] | Potency [3] | outcome [4] | outcome [5] | Potency [6] | Potency [7] | Potency [8] | Potency [9] | Potency [10] | Potency [11] | Potency [12] | Potency [13] | Potency [14] | Potency [15] | Potency [16] | Potency [17]

CCCN(CCC)C(=O)C(CCC(=O)O)NC(=O)c1ccccc1 (configuration not stated)
inactive: Potency [1] | Potency [2] | Potency [3] | outcome [4] | outcome [5] | Potency [6] | Potency [7] | Potency [8] | Potency [9] | Potency [10] | Potency [11] | Potency [12] | Potency [13] | Potency [14] | Potency [15] | Potency [17]

C1CCN2C[C@@H]3C[C@@H](CN4CCCC[C@@H]34)[C@H]2C1
inactive: Potency [1] | Potency [2] | Potency [3] | outcome [4] | outcome [5] | Potency [6] | Potency [7] | Potency [8] | Potency [9] | Potency [10] | Potency [11] | Potency [12] | Potency [13] | Potency [14] | Potency [16] | Potency [17]
